Experimental data taken from ChEMBL document CHEMBL4513141, “CO-ADD screening of NIH (USA) - Clinical Collection” (2021).
Where “and” joins values, the source holds several entries; their conditions need not be identical. Identical values can stand only once. Entries with a potency or affinity are not part of this list.

Key:
Klebsiella pneumoniae = conditions: Concentration 20 uM, ASSAY_TEST Inhibition of Bacterial Growth, detection method Absorption (OD600), MEDIA CAMHB, plate type 384well, NBS, CORNING #3640, time 18 hr
Candida albicans = conditions: 20 µM
Cryptococcus neoformans = conditions: Concentration 20 uM, ASSAY_TEST Inhibition of Fungal Growth, detection method Resazurin, Absorption (OD600-OD570), plate type 384well, NBS, CORNING #3640

SMILES | Inhibition (Klebsiella pneumoniae) | Inhibition (Candida albicans) | Inhibition (Cryptococcus neoformans) | Inhibition (Klebsiella pneumoniae; 20 µM) | Inhibition (Cryptococcus neoformans; 20 µM)
C#C[C@]1(O)CC[C@H]2[C@@H]3CCC4=Cc5oncc5C[C@]4(C)[C@H]3CC[C@@]21C [DANAZOL] | 2.6% | 6.36% | 0.96% |  | 
C[C@@H]1C[C@H]2[C@@H]3CCC4=CC(=O)C=C[C@]4(C)[C@@]3(F)[C@@H](O)C[C@]2(C)[C@@]1(O)C(=O)CO [DEXAMETHASONE] |  | 1.68% and 4.41% |  | -0.78% and 2.8% | -1.2% and -1.22%
CC(C)(C)NC(=O)[C@@H]1C[C@@H]2CCCC[C@@H]2CN1C[C@@H](O)[C@H](Cc1ccccc1)NC(=O)[C@H](CC(N)=O)NC(=O)c1ccc2ccccc2n1.CS(=O)(=O)O [SAQUINAVIR MESYLATE] | 4.6% | 4.21% | -6.99% |  | 
CC(=O)[C@@]1(O)CC[C@H]2[C@@H]3C[C@H](C)C4=CC(=O)CC[C@]4(C)[C@H]3CC[C@@]21C | 2.71% | 2.87% | -0.94% |  | 
CCCCc1nc(Cl)c(CO)n1Cc1ccc(-c2ccccc2-c2nnn[n-]2)cc1.[K+] [LOSARTAN POTASSIUM] | 7.23% | 5% | -3.04% |  | 
Cc1ccc(Cl)c(Nc2ccccc2C(=O)[O-])c1Cl.O.[Na+] [MECLOFENAMATE SODIUM] | 12.39% | 8.09% | 1.36% |  | 
CN(C)CC/C=C1/c2ccccc2COc2ccc(CC(=O)O)cc21.Cl [OLOPATADINE HYDROCHLORIDE] | 3.13% | 4.03% | 4.6% |  | 
CC(=O)/N=c1/sc(S(N)(=O)=O)nn1C [METHAZOLAMIDE] | 3.3% | 3.37% | -3.07% |  | 
Cc1cccc(C)c1NC(=O)C(C)N (stereo unspecified) [TOCAINIDE] | 13.74% | 1.33% | 0.27% |  | 
CC(=O)OCC(=O)[C@@]1(O)CC[C@H]2[C@@H]3CCC4=CC(=O)CC[C@]4(C)[C@H]3[C@@H](O)C[C@@]21C [HYDROCORTISONE ACETATE] | 10.46% | 1.02% | -7.62% |  | 
O=C(O)c1cc2ccccc2c(Cc2c(O)c(C(=O)O)cc3ccccc23)c1O.OCCOCCN1CCN(C(c2ccccc2)c2ccc(Cl)cc2)CC1 [HYDROXYZINE PAMOATE] | 14.51% | 5.15% | 7.04% |  | 
CCCCNc1cc(C(=O)O)cc(S(N)(=O)=O)c1Oc1ccccc1 [BUMETANIDE] | 11.75% | 3.22% | 1% |  | 
C[C@]12C=CC(=O)C=C1CC[C@@H]1[C@@H]2[C@@H](O)C[C@@]2(C)[C@H]1CC[C@]2(O)C(=O)COC(=O)CCC(=O)[O-].[Na+] [PREDNISOLONE SODIUM SUCCINATE] | 6.54% | -0.07% | 1.35% |  | 
CCCN[C@H]1CCc2nc(N)sc2C1 [PRAMIPEXOLE] | 5.86% | 5.21% | -0.71% |  | 
COc1ccc(/C=C/C(=O)Nc2ccccc2C(=O)O)cc1OC | 8.22% | 4.95% | 4.45% |  | 
CC(C)c1nc(CN(C)C(=O)N[C@H](C(=O)N[C@@H](Cc2ccccc2)C[C@H](O)[C@H](Cc2ccccc2)NC(=O)OCc2cncs2)C(C)C)cs1 [RITONAVIR] | 14.84% | 1.82% | -5.87% |  | 
CN1CCN(C2=Nc3ccccc3Oc3ccc(Cl)cc32)CC1.O=C(O)CCC(=O)O [LOXAPINE SUCCINATE] | 7.32% | 2.62% | -0.59% |  | 
C[C@@H]1C[C@H]2[C@@H]3C[C@H](F)C4=CC(=O)C(Cl)=C[C@]4(C)[C@@]3(F)[C@@H](O)C[C@]2(C)[C@@]1(O)C(=O)CO [HALOMETASONE] | 3.82% | -0.05% | -4.6% |  | 
CCN(CC)CCNC(=O)c1ccc(N)cc1.Cl [PROCAINAMIDE HYDROCHLORIDE] | -3.79% | 0.33% | 3.84% |  | 
CCCCC[C@H](O)/C=C/[C@H]1[C@H](O)CC(=O)[C@@H]1CCCCCCC(=O)O [ALPROSTADIL] | 7.2% | 3.09% | 2.52% |  | 
CC[N+](C)(CC)CCOC(=O)C(O)(c1ccccc1)C1CCCCC1.[Br-] (stereo unspecified) [OXYPHENONIUM BROMIDE] | 20% | 2.42% | -6.44% |  | 
Cc1cn([C@H]2C=C[C@@H](CO)O2)c(=O)[nH]c1=O [STAVUDINE] | 14.08% | 2.99% | 0.51% |  | 
